# Most compounds without a hit are left out; they make up all but 0.86% or so of the library.
# TAR Tat displ = HIV-1 TAR-Tat binding disruption. HIV-1 TAR RNA, Tat peptide displacement FRET; hits give high values. z-score (no concentration beside the values). actives 0.6% (n = 100,000). AID 1259389; active = z-score of 3 or more in at least 2 runs
# CDC25B CDK2 inh = human CDC25B-CDK2/CyclinA binding inhibition | HTRF CDC25B-CDK2/CyclinA binding, anti-His/anti-Flag; hits give high values | z-score (test concentration not listed) | actives 0.72% (n = 94,000) | AID 1259370; in the data active = z-score above about 3.2
# * hit, by the source's call; nt = no result given.
SMILES,TAR Tat displ,CDC25B CDK2 inh
CCNc1cc(N2CCN(CCO)CC2)c2noc3c2c1C(=O)c1ccccc1-3,15.5*,8.13*
Cc1cc(C)cc(NC(=O)C(C)CS(=O)(=O)c2ccc3c(c2)NC(=O)C(C)S3)c1 (stereo not drawn),-0.17,nt
CC(C)(CO)NCc1cc(Br)ccc1OCc1ccccc1,-0.65,0.31
CCOC(=O)N1CCN(C(=O)c2c(C)oc3ncnc(N4CCCCC4)c23)CC1,0.34,-0.5
CCCN1CCN(c2cc(NCCO)c3c4c(onc24)-c2ccccc2C3=O)CC1,2.86,-3.65
CCn1c(=O)sc2cc(S(=O)(=O)N3CCc4ccccc4C3)ccc21,1.01,nt
CN1CCN(C(=O)CCCN2C(=O)CSc3ncccc32)CC1,-0.77,1.16
Cc1cc2c(NC(=O)Nc3ccc(C(C)(C)C)cc3)cccc2nn1,nt,-1.97
CCN(CC)c1ccc(CNCCSc2nnnn2-c2ccccc2)cc1,-0.63,-1.34
COc1ccc(-c2nc(SCc3cc(=O)c4cccc(Cl)c4[nH]3)n[nH]2)cc1,6.76*,nt
COc1ccc(Nc2nc3c4ccccc4n(C(C)=O)c3s2)cn1,0.35,13.9*
O=C(Nc1nn[nH]n1)C1c2ccccc2Oc2ccccc21,nt,-1.23
COc1nc2ccc(C)cc2cc1-c1noc(-c2cccnc2)n1,3.63*,-13.3
CC(=O)Nc1nc2c(s1)Cc1ccccc1-2,nt,18.5*
COC(=O)C1=C(N)Oc2ccccc2C1C(C#N)C#N (stereo not drawn),nt,18.6*
Nc1cccc(N2CCn3c(nc4ccccc43)C2)c1,-3.42,7.43*
CC(C)c1ccc2c(c1)[C@@H]1C=CC[C@@H]1[C@H](c1ccc(C(=O)O)cc1)N2,nt,-0.29
O=C1CC(c2cccs2)CC2=C1C(c1ccccc1Cl)Nc1ccccc1N2 (stereo not drawn),nt,-1.72
COc1cc(C2CC(=O)N3CN(Cc4ccco4)CSC3=C2C#N)ccc1OCc1ccccc1 (stereo not drawn),-1.24,-0.88
O=C(NC1CCCCC1)c1ccc2c(c1)CC(c1ccccc1)OC2=O (stereo not drawn),-0.66,-0.24
CC(C)OCCCNC(=O)C1CCN(c2nn3c(=O)c4c(nc3s2)CCCC4)CC1,2.75,nt
COc1ccc(N)cc1-n1c(C)ccc1C,10.4*,1.93
CCOC(=O)c1nc2ccccc2n(C)c1=O,-1.32,23*
COc1cccc(/C=C/c2nc(C#N)c(N3CCc4ccccc4C3)o2)c1,-1.42,-2.05
C(=C\CSc1ccccn1)/CSc1ccccn1,nt,-1.31
SMILES,TAR Tat displ,CDC25B CDK2 inh
CSc1nnc(S/C(C(C)=O)=C(/C)O)s1,nt,16*
CCCCCCn1c(CCCO)nc2ccccc21,-1.95,0.36
O=C(c1nc(S(=O)(=O)Cc2ccccc2)ncc1Cl)N(Cc1ccccc1)Cc1ccco1,0.92,-1.87
Cc1ccc(S(=O)(=O)NCc2cccn2Cc2ccccc2C)c(C)c1,2.17,nt
COc1ccc(-c2nc(COc3ccccc3-c3nnc(-c4ccccc4)o3)c(C)o2)cc1OC,0.73,nt
N#CC1=C2SCN(C3CCCCC3)CN2C(=O)CC1c1ccc(Br)cc1 (stereo not drawn),-1.11,-1.15
Cc1ccc(NS(=O)(=O)c2ccc3c(c2)C(C)(C)C(=O)N3C)c(C)c1,1.33,nt
Cc1ccc2[nH]cc(NC(=O)NCCCO)c(=O)c2c1,0.62,-1.22
C=CCNc1nc2c3ccccc3n(C(C)=O)c2s1,2.12,-2.21
CCCCN1COc2c(cc(Cl)c3cccnc23)C1,2.12,17.3*
O=C1c2ccccc2-c2onc3c(N4CCCCC4)cc(NCCN4CCOCC4)c1c23,6.42*,1.91
COc1ccc(Oc2ccc([N+](=O)[O-])c3nonc23)cc1,nt,11.6*
COc1cc(C2CC(=O)N3CN(C4CCCCC4)CSC3=C2C#N)ccc1O (stereo not drawn),-0.98,3.78*
Brc1ccc2c(c1)NC(c1cccs1)=NC(c1cccs1)=N2,1.08,1.11
CCOc1ccc(-c2nn3cnnc3s2)cc1,1.17,-1.07
CC(C)Nc1cc(N2CCCCC2)c2noc3c2c1C(=O)c1ccccc1-3,0.79,-1.17
COc1ccc(C2CC(=O)N3CN(C4CCCC4)CSC3=C2C#N)cc1 (stereo not drawn),0.43,5.53*
CCOC(=O)c1cccc(-n2c(C)cc(/C=C3/SC(=O)NC3=O)c2C)c1,nt,-0.61
COC(=O)c1cccc2c1NC(c1ccc(Br)cc1)C1CC=CC21 (stereo not drawn),-6.01,-0.12
COc1ccc(Nc2ncnc3sc(C(=O)O)c(C)c23)cc1OC,35.2*,nt
Fc1ccc(C2Nc3cccc4cccc(c34)N2)cc1,12.7*,-1.29
NC(=O)c1c(NC(=O)CN2CCOCC2)sc2c1CCCC2,2.88,-0.11
O=[N+]([O-])c1ccc(/C=C/C2Oc3ccccc3C3CC(c4cccs4)=NN23)o1 (stereo not drawn),13*,1.48
Cc1c(C(=O)N2CCN(C)CC2)oc2ccc3c(c12)C(=O)CC(C)(c1ccc(Cl)cc1)O3 (stereo not drawn),-0.05,-2.08
CC1=NN(c2nc(-c3ccc(Br)cc3)cs2)C(=O)/C1=C\c1ccc2c(c1)OCO2,nt,20.9*
SMILES,TAR Tat displ,CDC25B CDK2 inh
CCc1ccc(C2Nc3c(C(=O)O)cccc3C3C4CCC(C4)C23)cc1 (stereo not drawn),2.86,-2.51
O=c1c(O)c(-c2ccc(O)cc2O)oc2cc(O)cc(O)c12,24.9*,-1.93
O=C1c2ccccc2C(=O)c2c(NCCc3ccc(O)cc3)ccc(NCCc3ccc(O)cc3)c21,nt,2.71
Cc1nnc2c(NCc3ccncc3)nc3ccc(C(=O)c4ccccc4)cc3n12,-0.47,nt
O=c1[nH]c(SCCCCOc2ccccc2)nc2c1CCCC2,1.04,-1.04
O=C(c1cccc(Nc2nc(-c3ccccc3)c3cc(Br)ccc3n2)c1)N1CCOCC1,nt,-3.02
CCc1nnc2sc(/C=C/c3ccco3)nn12,8.4*,-1.14
CCC(C(=O)Nc1cccc(F)c1)n1nc(C)c2sc3ccccc3c2c1=O (stereo not drawn),2.59,-1.46
Cc1ccc(S(=O)(=O)N(CC(O)Cn2c3ccccc3c3ccccc32)CC2CCCO2)cc1 (stereo not drawn),nt,-8.31
CCCCC(=O)Nc1ccccc1SCc1cc(=O)n2nc(C)sc2n1,0.66,nt
CN(Cc1ccccc1)c1nnc(NC(=O)NCc2ccccc2)s1,7.97*,-1.3
CCOC(=O)c1sc(=S)n(-c2ccc(OC)cc2)c1N,1.14,16.5*
O=C1C2C(C(=O)N1c1cccc(Cl)c1)C1C=CC2C12CC2 (stereo not drawn),nt,-1.57
CCOc1ccc2ncc(S(=O)(=O)c3ccc(C)cc3)c(N3CCCC3)c2c1,0.15,5.2*
CCSc1nc2c(c(=O)[nH]1)C(c1ccc(C)o1)C(C(=O)OC)=C(C)N2 (stereo not drawn),nt,0.38
CC(C)N1CCn2c(nc3cc(NC(=O)c4ccco4)ccc32)C1,18.7*,10.3*
CN(C)CCNC(=O)c1ccc(NC2=NC3CS(=O)(=O)CC3S2)cc1 (stereo not drawn),2.12,nt
